Y pestis TopoI = inhibitors of Yersinia pestis topoisomerase I; hit rate 0.064% among 360,000; activity, % at 10 µM; AID 504884; Y. pestis Topo-I cleavage product accumulation, plate reader; in the data active = activity above about 50%, passing the limit was not always enough; inconclusive = no clear call, values can overlap the other calls
PrPC surface inh = reduces human prion protein on the cell surface | cell surface PrPC, TR-FRET read-out | inhibition, % at 13.8 µM | P04156 | hit rate 0.43% among 370,000; in the data active = inhibition above about 24%; also: 0% = median of the test wells and 100% = reference compound wells
PfHsp40 yeast = compounds rescuing yeast from Plasmodium falciparum HSP40 toxicity; S. cerevisiae expressing PfHsp40, growth rescue, ATP luminescence; growth rescue, % at 12.5 µM; hit rate 0.68% among 340,000; in the data active = growth rescue above about 28%, passing the limit was not always enough; inconclusive = no clear call, values can overlap the other calls;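 also: yeast W303a lacking pdr1 and pdr3 grown in galactose medium; growth measured after three days at 30 °C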
PrP UTR inh = suppresses PrP 5' UTR mRNA reporter expression; cell-based PrP 5' UTR mRNA reporter, plate reader; inhibition, % (no concentration beside the values); hit rate 0.35% among 340,000; AID 488862; in the data active = inhibition above about 52%; also: 0 = median of the neutral control wells
BJeLR lethal = BJeLR cell viability loss; BJeLR (HRASV12) viability, CellTiter-Glo ATP luminescence, 48 h; inhibition, % (test concentration not listed); hit rate 0.17% among 300,000; AID 1554; in the data active = inhibition above about 50%; inconclusive = no clear call, values can overlap the other calls
CCHF vOTU inh-1 = CCHFV vOTU protease inhibition; Pep-AMC fluorescence; inhibition, % at 11.5 µM; hit rate 0.55% among 370,000; AID 651958; also: 0% = vehicle wells with enzyme and 100% = no enzyme wells
CCHF vOTU inh-2 = confirmation of CCHF virus vOTU protease inhibitors; shares compounds with CCHF vOTU inh-1; Recombinant CCHFV vOTU, Pep-AMC fluorescence; inhibition, % at 11.5 µM; hit rate 17% among 1,900
* hit, by the source's call; ? = inconclusive; / = no result shown. Only some compounds are listed: those with a hit (about 2% of all), similar ones and a draw of the others. Rule as the data show it, unless noted: active = inhibition above about 30%; inactive = the rest.

SMILES	Y pestis TopoI	PrPC surface inh	PfHsp40 yeast	PrP UTR inh	BJeLR lethal	CCHF vOTU inh-1	CCHF vOTU inh-2
CCC(C)N(C(=O)CSc1nnc(-c2cccnc2)n1C1CCCCC1)C(C)CC (stereo not given)	/	-2	/	/	/	-2	/
Cc1c(P(=S)(c2ccccc2)c2ccccc2)[n+]2ccccc2n1C/C=C/c1ccccc1	7	1	/	/	/	30*	-33
C=C1C(=O)O[C@H]2[C@H]1[C@H](OC(=O)/C(C)=C\C)C[C@]1(CO1)[C@@H]1[C@H](OC(C)=O)C=C(C)[C@]21O	7	1	-1	-17	/	-5	/
c1ccc(Sc2ncnc3ccccc23)cc1	1	-2	0	-30	-6	3	/
COc1ccc(C(=O)CC(=O)C(=O)Nc2cc(C)ccc2C)cc1	-7	3	2	-16	0	16	/
CC(C)CC(NC(=O)OCc1ccccc1)C(=O)NCC(=O)NCC(=O)OCc1ccccc1 (stereo not given)	/	-1	/	/	/	20	/
Cc1ccccc1S(=O)(=O)N1CCCc2nc(-c3ccccc3)ccc21	/	-2	/	/	/	3	/
COc1ccc(/C=C2/C(=O)N(c3ccccc3)N=C2C)cc1Br	-6	-1	1	-15	-3	74*	0
CC1CC1C(=O)N1CCN(S(=O)(=O)c2cc(C(F)(F)F)cc(C(F)(F)F)c2)CC1 (stereo not given)	-5	5	-1	-19	/	30*	-11
O=C(COC(=O)c1ccc([N+](=O)[O-])s1)Nc1ccc(Cl)cn1	-10	-10	-1	-1	-1	41*	51*
COC(=O)c1cc2c(c3c4cc(F)ccc4n(S(=O)(=O)c4ccccc4)c13)C(=O)N(Cc1ccccc1)C2	/	9	/	/	/	9	/
Nc1[nH]c(C(=O)c2ccccc2)c(-c2ccc(F)cc2)c1C(=O)c1c[nH]c2ccccc12	/	0	/	/	/	0	/
CC(C)(C)OC(=O)N1CCC2CCN(S(C)(=O)=O)CC21 (stereo not given)	/	-8	/	/	/	-1	/
O=C(/C=C/c1cccnc1)c1ccc([N+](=O)[O-])cc1	1	-16	1	-8	-9	-7	/
Cc1ccc(C(=O)Nc2ncc(Cc3ccc(F)cc3)s2)o1	0	15	1	-86	-8	2	/
COc1ccc(NC(=O)CN(C)CC(=O)N(CC(C)C)c2c(N)n(CC(C)C)c(=O)[nH]c2=O)cc1	-11	-1	0	/	/	-4	/
Cc1ccc(NC(=O)Cc2ccc(Cl)c(Cl)c2)cc1S(=O)(=O)N(C)C	4	16	-1	-20	-8	30*	-9
CCOc1ccc(CCNC(=O)c2cc3sccc3n2Cc2ccccc2)cc1OCC	/	6	/	/	/	/	/
Cc1c(C=O)c(Cl)n(C)c(=O)c1C#N	-3	-2	1	-32	4	68*	110*
O=C(NC1CCCC1)c1ccc(CS(=O)Cc2ccccc2Cl)o1 (stereo not given)	2	-1	1	-7	1	34*	-19
CCC(=O)NC(c1cccs1)c1cc([N+](=O)[O-])c2cccnc2c1OC (stereo not given)	-10	-22	/	/	/	124*	-8
COc1ccccc1OC(=O)c1cc2ccccc2oc1=O	12	6	7	-17	9	-9	/
CCCCCCCCN1C(=O)[C@H](CC(=O)NCc2ccccc2)C[C@@]2(C(=O)OCC)CCCC=C12	/	8	/	/	/	33*	5
Oc1ccc(N=Cc2ccc(OCc3ccccc3)cc2)cc1	4	-24	2	-9	-2	94*	67*
CC[C@H](CO)Oc1cc(NCc2cccc(N)c2)c2ncn(C(C)C)c2c1	/	-5	/	/	/	75*	57*
SMILES	Y pestis TopoI	PrPC surface inh	PfHsp40 yeast	PrP UTR inh	BJeLR lethal	CCHF vOTU inh-1	CCHF vOTU inh-2
CN(Cc1ccco1)C(=O)c1cccc(S(=O)(=O)N2CCN(Cc3ccccc3)CC2)c1	15	-8	/	/	/	34*	-17
Cc1ccc([C@H]2C(C(=O)O)=CC[C@@H](c3ccc(Cl)cc3)N2S(=O)(=O)c2ccccc2C)cc1	15	/	4	-12	/	/	/
CCOC(=O)N1CCN(Cc2ccc(O)c3ncccc23)CC1	/	0	/	/	0	2	/
COc1cc(C(N)=O)ccc1OCc1ccccc1	6	3	-1	-41	-2	30*	-27
Cc1cccc(-c2cc3c(N=O)c4ccccc4c-3n[nH]2)c1	2	-8	1	-50	17	1	/
CC(C)C1NC2(C(=O)c3ccccc3C2=O)C2C(=O)N(c3ccc(F)cc3)C(=O)C12 (stereo not given)	9	4	0	-18	0	52*	-22
O=C1C=C(Nc2ccccc2O)c2ccccc2C1=O	4	-26	74*	-67	-5	97*	74*
O=C(c1ccc2nc(-c3ccco3)c(-c3ccco3)nc2c1)N1CCN(c2ncccn2)CC1	21	-21	1	-25	-4	32*	50*
Brc1ccc(CN2CCCc3nc(-c4ccccc4)ccc32)cc1	/	-4	/	/	/	1	/
CCOc1ccc(NC2=CC(=O)C(=O)c3ccccc32)cc1	-11	-14	12	-53	/	91*	45*
O=C(NCc1ccccc1)c1ccc2nc(-c3ccco3)c(-c3ccco3)nc2c1	-1	-21	-1	4	-3	49*	-1
O=C(c1cc(COc2c(F)cccc2F)on1)N1CCC(c2ccccc2F)C1 (stereo not given)	-4	5	2	-18	-4	-2	/
Fc1ccc2nc(Nc3nc4cc5c(cc4s3)OCO5)sc2c1	-5	-6	0	-52	-9	-6	/
COC(=O)[C@]1(C)CCC[C@@]2(C)C3CC[C@@]4(C)C[C@]3(CCC21)CC(=O)N4 (stereo not given in full)	31	-4	0	-10	/	-2	/
Cc1ccc([N+](=O)[O-])cc1NC(=S)NC(=O)c1cccnc1	-4	-14	-2	-3	-13	-15	/
O=S(=O)(Nc1cc2nc3ccccc3nc2n1Cc1ccccc1)c1ccc(Cl)cc1	-4	3	0	-21	10	111*	67*
COc1cc(OC)cc(-c2c(-c3cccs3)c3cc(Br)ccc3n2C)c1	-11	11	-1	-25	/	31*	-28
